# Measurements as given in PubChem BioAssay AID1259415 (National Center for Advancing Translational Sciences (NCATS), 2018).
# Values joined by “and” are separate entries in the source; they are usually repeats but may differ in a detail not shown here. Equal values may be shown once. The whole screen tested about 410,000 compounds, of which about 18,000 (4.4%) were called active. About 7% were inconclusive and are not listed. No stated cut-off is given here; in the data, active means activity change below about -60%; inconclusive means no clear call, values can overlap the other calls; inactive means above about -39%. The entries come from a sample that favours actives as a whole. Some compounds were tested as several samples or in several runs, with calls that do not always agree.
# Experiment: qHTS Assay for inhibitors of the human cytomegalovirus (HCMV)
# Conditions: HFF cells, HCMV-luciferase reporter, 72 h; at 57.5 µM; stronger effect = lower value
# Outline: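 Luciferase read-out from HCMV-luciferase-infected HFFs (MOI 1 PFU/cell) 72 h post infection at 37C; compounds added after 16 h cell attachment; activity normalized between buffer-only basal and Salinomycin (10uM) inhibitor controls.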
# On the % scale 0 is the no-effect control and ±100 the full control effect.
row,SMILES,"activity change, negative = inhibition"
1,CCCc1nc(SCC(=O)N2CCCC2)c2c(=O)n(C)c(=O)n(C)c2n1,-70.5% (active)
2,O=C(Cn1cc(-c2nnnn2-c2ccc(Cl)cc2)c(=O)c2ccccc21)c1ccccc1,-9.79% (inactive)
3,O=C(C1CCC1)N1CCc2cc(S(=O)(=O)NCc3cccnc3)ccc21,-32% (inactive)
4,CC(C)Nc1nnc(SCC(=O)/C=C2\N(C)c3ccccc3C2(C)C)s1,-65.1% (active)
5,COc1ccccc1OC(C)C(=O)Nc1ccc(S(=O)(=O)Nc2nccs2)cc1 (stereo not drawn),-71.4% (active)
6,COc1ccc(OC)c(NC(=O)C2CCN(S(=O)(=O)c3ccc(C)cc3)CC2)c1,-12.3% (inactive)
7,CC1CCCCN1CCCNC(=O)Cn1ncc2c([nH]c3ccccc32)c1=O (stereo not drawn),25.9% (inactive) and 24.1% (inactive)
8,CCCn1c(N)c(C(=O)CSc2nnc(Cc3cccs3)n2C2CC2)c(=O)[nH]c1=O,-9.71% (inactive)
9,O=C(COc1ncnc2ccccc12)NC(=O)NCc1ccccc1,-32.5% (inactive)
10,Brc1ccc2c(c1)NC(c1cccnc1)=NC(c1ccccc1)=N2,21.9% (inactive)
11,CCc1ccc(CNC(=O)C2CCN(c3nn4cc(-c5ccc(F)cc5)nc4s3)CC2)cc1,0% (inactive)
12,CCOC(=O)C1CCCN(C(=O)c2sc3nc(C)nc(N4CCOCC4)c3c2C)C1 (stereo not drawn),-14% (inactive)
13,N#Cc1nc(/C=C/c2ccc(F)cc2)oc1NC1CCCCC1,-16.7% (inactive)
14,NC(=O)C1CCN(C(=O)CC2C(=O)NCCN2Cc2cccc(Oc3ccccc3)c2)CC1 (stereo not drawn),-38.9% (inactive)
15,Cc1ccc(-c2nc(SCc3ccc(Br)cc3)n3[nH]c(=O)cc3n2)cc1,81.8% (inactive)
16,CSc1ccc(Cl)c(C(=O)OCC(=O)N2CC(C)OC(C)C2)c1 (stereo not drawn),-9.66% (inactive)
17,COc1ccc(CCNC(=O)CSCc2ccc(Br)cc2)cc1OC,-9.05% (inactive)
18,Cc1ccccc1CNC(=O)CSc1nnc(C)c2c(C)n(-c3ccccc3)nc12,-3% (inactive)
19,C=CCn1cc(-c2cccc(C(F)(F)F)c2)cc(C#N)c1=O,-25.4% (inactive)
20,Cc1ccc(NC(=O)c2cn3c4c(ccc(Cl)c4c2=O)OC(C)C3)cc1C (stereo not drawn),0.532% (inactive)
21,O=C(COc1ccccc1Cl)Nc1ccccc1C(=O)NC1CC1,-2.06% (inactive)
22,COc1ccc(-c2nc3sc(CCNC(=O)C(C)(C)C)c(C)n3n2)cc1,-21.2% (inactive)

row,SMILES,"activity change, negative = inhibition"
1,NC(=O)C1CCN(C(=O)c2cccc(NC(=O)c3nsc4ccccc34)c2)CC1,40.7% (inactive)
2,O=C(c1ccc(N2CCOCC2)c([N+](=O)[O-])c1)N1CCN(c2ccccc2F)CC1,-77.5% (active)
3,CCOC(=O)C1=C(C)NC(C)=C(C(=O)OCC)C1c1ccccn1,1.28% (inactive) and -98.9% (active)
4,O=C(Cc1ccc(Cl)cc1)NCC(c1cccs1)S(=O)(=O)c1ccc(Cl)cc1 (stereo not drawn),-8.05% (inactive)
5,O=C(NCCCN1CCCCC1)C1CC(=O)N(CCc2ccccc2)C1 (stereo not drawn),0.846% (inactive)
6,O=C(NCCc1ccccc1)c1ccc2c(c1)N(Cc1ccc(F)cc1)C(=O)c1ccccc1S2(=O)=O,10.3% (inactive)
7,O=c1c2ccccc2nc(/C=C/c2ccco2)n1-c1ccccc1O,-24% (inactive)
8,CSc1ncnc2c1ncn2CCCNCC1CCCCC1,8.49% (inactive)
9,COc1ccc(-c2ccc(=O)n(CC(=O)Nc3ccc(Br)cc3F)n2)cc1,-10.5% (inactive)
10,CCCCCn1nnnc1C1c2ccccc2C(=O)N1Cc1ccco1 (stereo not drawn),-25.7% (inactive)
11,Cc1cc(OCCCC(=O)NCCN2C(=O)S/C(=C\c3cccnc3)C2=O)ccc1Cl,-21.9% (inactive)
12,COc1cc(C(=O)Nc2ccc(-n3c(C)nc4ccccc4c3=O)cc2)cc(OC)c1OC,-1.41% (inactive)
13,CC1=C(C)CC(C(=O)NC(C)CCc2ccccc2)C(C(=O)O)C1 (stereo not drawn),16.1% (inactive)
14,CN(C(=O)CC(NC(=O)c1ccccc1)(c1ccccc1)c1ccccc1)c1ccccc1,-66.2% (active)
15,Cc1cc(C)cc(NC(=S)NCCc2c[nH]c3ccccc23)c1,-73.6% (active)
16,Cc1ccc(O)c(NC(=O)CCS(=O)(=O)c2nc(-c3ccc4c(c3)OCO4)cc(C(F)(F)F)n2)c1,14.6% (inactive)
17,Cc1ccc(/C=C/C(=O)Nc2ccc([N+](=O)[O-])c(NC(=O)/C=C/c3ccc(C)o3)c2)o1,-77% (active)
18,CCc1nnc(SCc2c(F)cccc2Cl)c2cc3sccc3n12,-67.2% (active)
19,CC(=O)N1CCN(c2ccc(NCc3ccc(C(C)C)cc3)cc2)CC1,-36.3% (inactive)
20,Clc1ccc(C[n+]2cc(-c3ccc(Cl)cc3)n3c2CCC3)cc1,-74.1% (active)
21,COc1ccc(CNS(=O)(=O)c2cc(Br)ccc2Br)cc1,-5.85% (inactive)
22,COc1ccc(CN2CCCCC2C)cc1OC (stereo not drawn),13.3% (inactive)

row,SMILES,"activity change, negative = inhibition"
1,Cn1nc(-c2ccccc2)c(-c2ccccc2)c(C(=O)Nc2ccc(S(N)(=O)=O)cc2)c1=O,6.63% (inactive)
2,CCOc1cc2[nH]c(=S)n(CCN3CCCCC3C)c(=O)c2cc1OCC (stereo not drawn),0.001% (inactive)
3,CC(=O)Nc1cc(C(=O)NCc2ccc(F)cc2)ccc1Sc1ccc(F)cc1,-2.97% (inactive)
4,Cc1cc(C)c(-c2csc(NC(=O)CCCc3nc4ccccc4c(=O)[nH]3)n2)c(C)c1,-72.6% (active)
5,CCc1ccc(Nc2n[n+](-c3ccccc3)c(-c3cccc(Cl)c3Cl)s2)cc1,-69.1% (active)
6,COc1ccc(-n2c(=O)c3c(c4cc(OC)ccc4n3C)n(Cc3cccc(C)c3)c2=O)cc1,-5.82% (inactive)
7,OC[C@@H]1CN(C2CCCC2)C[C@H](n2cnc3c(NC4CCC4)ncnc32)O1,-6.08% (inactive)
8,CCCCOc1ccc(CNC(=O)c2ccc3c(c2)N(C)C(=O)C2CCCCN32)cc1 (stereo not drawn),25.7% (inactive)
9,O=C1NC(Cc2ccccc2)c2nc3ccc(Br)cc3c(=O)n2-c2cc3ccccc3cc21 (stereo not drawn),17% (inactive)
10,O=C1C=C(NCCNc2c(F)c(F)c(CO)c(F)c2F)CCC1,74.7% (inactive)
11,Cc1ccc(N2C(=O)C3C4C=CC(CC4)C3C2=O)cc1Cl (stereo not drawn),2.41% (inactive)
12,Cc1oc2ccc(O)c(CN3CCOCC3)c2c1C(=O)Nc1cccc(Cl)c1C,0.476% (inactive)
13,CO/N=C/CC(=O)c1ccc(OC)cc1,-35.1% (inactive)
14,Cc1nc2c(c(C)nn2-c2ccccc2)c(C)c1CCC(=O)NCCc1ccc(Cl)cc1,-1.35% (inactive)
15,O=C(CSc1oc(-c2ccco2)nc1S(=O)(=O)c1ccccc1)c1ccc(Cl)cc1,-17.5% (inactive)
16,CC(=O)c1ccc(N2CCN(c3nc4c(S(=O)(=O)c5ccccc5)nnn4c4ccc(Cl)cc34)CC2)cc1,8.15% (inactive)
17,O=C(C1CCN(S(=O)(=O)c2cnc[nH]2)CC1)N1CCN(Cc2ccc3c(c2)OCO3)CC1,9.71% (inactive)
18,COc1ccc(CCNC(=O)Cn2c(=O)n(-c3ccccc3)c(=O)c3c(C)c(C)sc32)cc1OC,-11.6% (inactive)
19,O=c1n(Cc2cccc(C(F)(F)F)c2)c2ccccc2c2nc(-c3ccccc3)nn12,26.8% (inactive)
20,CC(C)(C)c1ccc(C(=O)NCC(c2ccc(Cl)cc2)N2CCOCC2)cc1 (stereo not drawn),-1.98% (inactive)
21,COc1ccc(NC(=O)c2sc3nc(-c4cc5cccc(OC)c5oc4=O)[nH]c(=O)c3c2C)cc1,-14.2% (inactive)
22,Cc1ccc(NC(=O)CN(C)C(=O)c2ccc(Cl)c(S(=O)(=O)NCc3ccco3)c2)cc1,-35% (inactive)

row,SMILES,"activity change, negative = inhibition"
1,Cc1ccccc1CSCCNC(=O)c1ccc(Cl)c(S(=O)(=O)N2CCOCC2)c1,-33.1% (inactive)
2,CCOc1ccc(NC(=O)c2c(NCc3cccc(OC)c3OC)sc3c2CCC3)cc1,13% (inactive)
3,COc1ccccc1Nc1cc(C(=O)NCCCN(C)C2CCCCC2)c2ccccc2n1,-98.1% (active)
4,CCOc1cc(N2CCOCC2)c(OCC)cc1NC(=O)C1=NN(c2cccc(C)c2)C(=O)CC1,-25.4% (inactive)
5,COc1ccc(C(=O)NC2CC(C)(C)NC(C)(C)C2)cc1OC,7.69% (inactive)
6,Cc1ccc(C(=O)N/C(=C/c2cccs2)C(=O)N2CCCCC2)cc1,-25.9% (inactive)
7,Cc1c(C(=O)Nc2cccc(Cl)c2)oc2ccc(S(=O)(=O)N3CCOCC3)cc12,4.49% (inactive)
8,CCN(CC)S(=O)(=O)c1nnc(NC(=O)COc2ccccc2Cl)s1,-5.69% (inactive)
9,CCCCCC(=O)N1C[C@H](O)[C@@H](n2cc(COC(=O)c3ccccc3)nn2)C[C@@H]1c1ccc(C)cc1,-7.72% (inactive)
10,CCOc1ncccc1C(=O)Nc1ccc(S(=O)(=O)Nc2nc(C)cc(C)n2)cc1,4.63% (inactive)
11,CC1CCN(c2ccc(S(=O)(=O)Nc3cc(C(=O)O)cc(C(=O)O)c3)cc2[N+](=O)[O-])CC1,31% (inactive)
12,COc1cccc(NC(=O)c2ccccc2N(Cc2ccccc2)S(C)(=O)=O)c1,-6.12% (inactive)
13,CCOC(=O)C1Cn2c(nc3c(c2=O)C(C)(CC)Cc2ccccc2-3)S1 (stereo not drawn),-19.7% (inactive)
14,CC(C)(C)c1ccc(C(CC(=O)O)NS(=O)(=O)Cc2ccccc2)cc1 (stereo not drawn),30.5% (inactive)
15,Cc1cc(C(=O)Nc2cccc(C(F)(F)F)c2)c2c(C)nn(-c3cccc(F)c3)c2n1,-98.1% (active)
16,COc1ccc2c(c1)c(=O)c(C(=O)c1ccccc1)cn2CC(=O)Nc1ccc2c(c1)OCCO2,-4.48% (inactive)
17,COc1ccc(CCN2CC(C(=O)OCC(=O)NCc3ccccc3Cl)CC2=O)cc1OC (stereo not drawn),16.6% (inactive)
18,COC(=O)c1c(C)oc2ccc(N(C(=O)Oc3ccccc3)S(=O)(=O)c3ccccc3)cc12,-63.7% (active)
19,COc1ccc(C(=O)NC2CC(C)(C)Cc3c2cnn3-c2ccccc2)c(OC)c1 (stereo not drawn),-62.5% (active)
20,Nc1c(C(=O)OCC(=O)Nc2ccc(OC(F)F)cc2)[nH]c(=O)[nH]c1=O,-34.6% (inactive)
21,O=C(CSc1nc2c(c(=O)[nH]1)CN(Cc1ccc(F)cc1)CC2)Nc1ccccc1Cl,-10.3% (inactive)
22,COc1ccc(C2NC(=O)N(C)C3=C2C(=O)N(c2ccc(C(=O)O)cc2)C3)cc1 (stereo not drawn),15.3% (inactive)
